Experimental data reported in PubChem BioAssay.
Values without a mark were called inactive. Entries that show only a call come without a potency. For some of these results: Potency and affinity values are given separately. Active and inactive are the calls of the source. Unless noted, the rule behind the calls is not given here.

Experiments:
[1] = antimalarial activity against Dd2 strain (AID 2302;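 active = growth inhibition above 50% at the single 2 µM test dose, taken to imply half-maximal potency below 2 µM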); settings: P. falciparum Dd2 in RBCs, LDH growth readout, 72 h; at 2 µM; stronger effect = higher value
[2] = HepG2 cytotoxicity, primary screen, cytotoxicity control for P. falciparum antimalarial project, cell-based, ATP luminescence (AID 2303;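 active = inhibition above 50%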); settings: HepG2 viability, 24-48 h, at 10 µM, stronger effect = higher value
[3] = molecular target: L-lactate dehydrogenase (Plasmodium falciparum (isolate CDC / Honduras)) (UniProt Q27743); assay: PfLDH activity inhibition – cell lysate, 3D7 strain, counter-screen for P. falciparum growth inhibition project (AID 2304); settings: P. falciparum 3D7 crude extract, LDH APAD/NBT absorbance; at 2 µM; stronger effect = higher value
Sequence of L-lactate dehydrogenase (Plasmodium falciparum (isolate CDC / Honduras)) (Q27743 whole entry, looked up): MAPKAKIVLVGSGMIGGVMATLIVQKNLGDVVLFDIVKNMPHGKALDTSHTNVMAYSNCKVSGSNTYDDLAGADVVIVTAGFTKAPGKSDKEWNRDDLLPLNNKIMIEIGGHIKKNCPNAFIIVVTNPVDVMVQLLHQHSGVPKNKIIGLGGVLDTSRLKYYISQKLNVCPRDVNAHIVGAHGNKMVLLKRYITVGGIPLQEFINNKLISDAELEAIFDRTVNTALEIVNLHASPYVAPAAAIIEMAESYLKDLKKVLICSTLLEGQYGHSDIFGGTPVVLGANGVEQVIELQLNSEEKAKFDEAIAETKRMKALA

[4] = inhibition of 3D7 malaria parasite growth – strain 3D7 (AID 2306); settings: P. falciparum 3D7 erythrocytic growth, LDH absorbance, 72 h; at 2 µM; stronger effect = higher value
[5] = molecular target: Calcium-dependent protein kinase 1 (Plasmodium falciparum (isolate 3D7)) (UniProt P62344); assay: PfCDPK1 kinase inhibitors, biochemical, TCAMS library (AID 1159585; cut-off not given, nearly all actives have IC50 up to about 0.98 µM;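 note: inhibitors leave more ATP so luminescence rises with inhibition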); settings: recombinant PfCDPK1, Kinase-Glo ATP depletion luminescence
Sequence of Calcium-dependent protein kinase 1 (Plasmodium falciparum (isolate 3D7)) (P62344 whole entry, looked up): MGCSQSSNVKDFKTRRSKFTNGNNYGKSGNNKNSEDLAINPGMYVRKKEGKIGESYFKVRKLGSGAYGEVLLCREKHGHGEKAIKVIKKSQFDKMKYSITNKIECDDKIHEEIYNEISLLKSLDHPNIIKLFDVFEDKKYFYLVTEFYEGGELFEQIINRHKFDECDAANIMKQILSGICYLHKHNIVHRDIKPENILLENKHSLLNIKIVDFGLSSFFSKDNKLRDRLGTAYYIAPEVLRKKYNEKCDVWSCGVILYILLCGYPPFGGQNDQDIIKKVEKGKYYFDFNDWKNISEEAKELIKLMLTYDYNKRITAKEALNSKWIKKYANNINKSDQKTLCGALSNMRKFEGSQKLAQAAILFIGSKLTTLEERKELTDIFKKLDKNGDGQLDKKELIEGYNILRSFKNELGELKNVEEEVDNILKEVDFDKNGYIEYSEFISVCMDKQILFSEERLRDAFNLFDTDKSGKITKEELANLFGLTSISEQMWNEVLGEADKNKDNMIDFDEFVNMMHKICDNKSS

[6] = molecular target: Plasmodium falciparum protein kinase 6 (PK6, PF3D7_1337100) (UniProt Q8IDW1); assay: PfPK6 kinase inhibitors, biochemical, TCAMS library (AID 1159586); settings: recombinant PfPK6, Kinase-Glo ATP depletion luminescence
Sequence of Plasmodium falciparum protein kinase 6 (PK6, PF3D7_1337100) (Q8IDW1 1-305): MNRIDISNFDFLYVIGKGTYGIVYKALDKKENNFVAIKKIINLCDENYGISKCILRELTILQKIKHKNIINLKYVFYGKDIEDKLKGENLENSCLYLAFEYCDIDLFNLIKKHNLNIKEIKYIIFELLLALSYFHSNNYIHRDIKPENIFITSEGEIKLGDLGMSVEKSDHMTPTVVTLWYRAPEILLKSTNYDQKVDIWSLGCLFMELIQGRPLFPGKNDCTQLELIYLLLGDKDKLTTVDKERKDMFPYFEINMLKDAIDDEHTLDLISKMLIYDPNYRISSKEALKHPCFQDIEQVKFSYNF

[7] = molecular target: Protein kinase 7 (PK7), Plasmodium falciparum 3D7 (PF3D7_0213400) (UniProt Q7YTF7); assay: inhibition of Plasmodium PK7 catalytic activity – biochemical, TCAMS antimalarial set, Kinase-Glo luminescence (AID 1159587); settings: recombinant PfPK7, Kinase-Glo ATP depletion luminescence
Sequence of Protein kinase 7 (PK7), Plasmodium falciparum 3D7 (PF3D7_0213400) (Q7YTF7 1-343): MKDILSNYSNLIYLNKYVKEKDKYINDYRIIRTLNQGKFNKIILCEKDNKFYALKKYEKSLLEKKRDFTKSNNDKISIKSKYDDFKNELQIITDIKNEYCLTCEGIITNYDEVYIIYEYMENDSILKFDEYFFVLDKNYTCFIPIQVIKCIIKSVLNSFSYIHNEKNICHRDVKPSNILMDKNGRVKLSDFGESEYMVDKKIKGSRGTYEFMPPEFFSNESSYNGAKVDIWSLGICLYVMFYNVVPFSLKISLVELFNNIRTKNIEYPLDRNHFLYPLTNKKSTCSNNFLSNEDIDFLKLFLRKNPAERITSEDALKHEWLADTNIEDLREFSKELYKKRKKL

[8] = molecular target: Calcium-dependent protein kinase 4 (Plasmodium falciparum (isolate 3D7)) (UniProt Q8IBS5); assay: PfCDPK4 kinase inhibitors, biochemical, TCAMS library (AID 1159588; cut-off not given, nearly all actives have IC50 up to about 0.91 µM); settings: recombinant PfCDPK4, Kinase-Glo ATP depletion luminescence
Sequence of Calcium-dependent protein kinase 4 (Plasmodium falciparum (isolate 3D7)) (Q8IBS5 whole entry, looked up): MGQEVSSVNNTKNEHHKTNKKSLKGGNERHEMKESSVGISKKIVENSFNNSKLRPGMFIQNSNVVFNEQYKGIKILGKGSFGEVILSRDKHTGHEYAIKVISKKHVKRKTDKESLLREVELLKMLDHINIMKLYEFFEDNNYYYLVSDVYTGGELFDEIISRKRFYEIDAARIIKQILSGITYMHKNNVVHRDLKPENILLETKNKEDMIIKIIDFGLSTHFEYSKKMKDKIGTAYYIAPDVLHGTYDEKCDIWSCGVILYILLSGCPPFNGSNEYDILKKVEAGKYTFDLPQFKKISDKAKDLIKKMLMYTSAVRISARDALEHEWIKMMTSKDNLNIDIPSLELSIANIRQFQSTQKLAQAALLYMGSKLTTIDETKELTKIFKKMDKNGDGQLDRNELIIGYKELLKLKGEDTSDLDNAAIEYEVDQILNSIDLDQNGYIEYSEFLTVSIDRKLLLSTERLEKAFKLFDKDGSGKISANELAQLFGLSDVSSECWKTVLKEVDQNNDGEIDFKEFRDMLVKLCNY

SMILES	growth inhibition [1]	inhibition [2]	inhibition [3]	growth inhibition [4]	outcome [5]	outcome [6]	outcome [7]	outcome [8]
COc1ccc(CNC(=O)c2cnc3c(O)cccc3c2Nc2cccc(NC(=O)c3ccc(-c4ccccc4)cc3)c2)cc1	83% (active)	42%	6%	90% (active)	inactive	inactive	inactive	inactive
COc1cc(NC(=O)CCCN2CCN(c3cccc(Cl)c3Cl)CC2)ccc1N1CCN(C(C)C)CC1	59% (active)	31%	4%	99% (active)	inactive	inactive	inactive	inactive
COc1ccc(-c2cc(Nc3nc(-c4cccc(Cl)c4)nc4ccccc34)ccn2)cc1	17%	3%	-2%	100% (active)	inactive	inactive	inactive	inactive
CSc1ccc2nccc(Nc3ccc(Oc4ccccc4)cc3)c2c1	68% (active)	30%	-7%	94% (active)	inactive	inactive	inactive	inactive
O=C(NC1CCN(c2ccnc3cc(Cl)ccc23)C1)c1ccc(F)cc1 (stereo not drawn)	97% (active)	26%	4%	94% (active)	inactive	inactive	inactive	inactive
COc1ccc(NC(=O)Nc2ccc(-c3cccc(-c4nc5ccccc5[nH]4)c3)cc2)cc1	41%	44%	3%	99% (active)	inactive	inactive	inactive	inactive
O=C(Nc1cc(C(F)(F)F)cc(C(F)(F)F)c1)Nc1cc(C(F)(F)F)cc(C(F)(F)F)c1	101% (active)	5%	-7%	97% (active)	inactive	inactive	inactive	inactive
O=C(Nc1ccccc1Cl)N(Cc1cc(Cl)cc(Cl)c1)CC(O)COc1ccc(Cl)c(F)c1 (stereo not drawn)	17%	0%	4%	93% (active)	inactive	inactive	inactive	inactive
Cc1cccc2[nH]c(-c3ccc(-c4ccc(NC(=O)Nc5ccc(F)c(F)c5F)cc4)s3)nc12	99% (active)	58% (active)	2%	100% (active)	inactive	inactive	inactive	inactive
O=C(COc1ccccc1)Nn1cnc2ccccc21	-3%	2%	3%	91% (active)	inactive	inactive	inactive	inactive
Cc1cc(F)ccc1-c1nc(NCCCN2CCCC2=O)nc2c1ccc(=O)n2-c1c(F)cccc1F	80% (active)	-7%	-5%	88% (active)	inactive	inactive	inactive	inactive
CCc1c(CCNCCCCCCNCCc2ccc(OC)c(OC)c2CC)ccc(OC)c1OC	1%	58% (active)	0%	100% (active)	inactive	inactive	inactive	inactive
Cc1cccc(C)c1CNc1ccnc2cc(Br)ccc12	99% (active)	24%	-3%	95% (active)	inactive	inactive	inactive	inactive
COc1ccccc1CCNc1nc(C)cc(N[C@@H](Cc2ccccc2)C(=O)NCCc2ccccc2)n1	89% (active)	16%	-3%	100% (active)	inactive	inactive	inactive	inactive
COc1ccc(C(=O)Nc2nonc2-c2ccc(OC)c(OC)c2)cc1Cl	97% (active)	6%	0%	97% (active)	inactive	inactive	inactive	inactive
CC(=O)Nc1nc(C(=O)Nc2cccc(-c3cccc(-c4nc5ccc(F)cc5[nH]4)c3)c2)cs1	100% (active)	39%	-2%	101% (active)	inactive	inactive	inactive	inactive
O=C(NCCCN1CCN(c2cccc(Cl)c2)CC1)c1ccc(-c2nc3cc(Cl)c(Cl)cc3[nH]2)cc1	95% (active)	3%	-1%	98% (active)	inactive	inactive	inactive	inactive
O=C1NC(C(=O)Nc2ccccc2)C(c2ccccc2)S1 (stereo not drawn)	99% (active)	-4%	-1%	95% (active)	inactive	inactive	inactive	inactive
COc1ccc2nccc(N3CCCN(CCNS(=O)(=O)c4ccc5c(c4)NC(=O)CS5)CC3)c2n1	15%	-2%	-9%	97% (active)	inactive	inactive	inactive	inactive
Cc1ccc(NC(=O)N2CCC(n3c(-c4ccccc4)nc4cccnc43)CC2)cc1F	85% (active)	23%	2%	96% (active)	inactive	inactive	inactive	inactive
COc1ccc2nc3cc(Cl)ccc3c(Nc3ccc(O)c(CNC(C)C)c3)c2c1	100% (active)	5%	-1%	102% (active)	inactive	inactive	inactive	inactive

SMILES	growth inhibition [1]	inhibition [2]	inhibition [3]	growth inhibition [4]	outcome [5]	outcome [6]	outcome [7]	outcome [8]
O=C(N[C@H]1CCN(Cc2ccc(OCCN3CCCC3)c(Cl)c2)C1)c1ccc(Cl)c(Cl)c1	46%	68% (active)	-1%	101% (active)	inactive	inactive	inactive	inactive
Cc1cc(N[C@@H](CC(C)C)C(=O)NCCc2ccccc2)nc(NCC2CCCCC2)n1	65% (active)	19%	-1%	97% (active)	inactive	inactive	inactive	inactive
CCN(c1ccc(F)cc1)S(=O)(=O)c1cc(Br)cc2c1N(C(=O)C1CC1)CC2	79% (active)	-16%	7%	88% (active)	inactive	inactive	inactive	inactive
CN1CCN(Cc2ccc(OCc3cccc(COc4ccc(CN5CCN(C)CC5)cc4I)c3)c(I)c2)CC1	69% (active)	93% (active)	0%	92% (active)	inactive	inactive	inactive	inactive
COc1ccnc(NCCCNCc2cn(S(=O)(=O)c3ccccc3)c3ccccc23)c1	18%	57% (active)	-2%	99% (active)	inactive	inactive	inactive	inactive
Cc1[nH]c2ccccc2c(=O)c1-c1ccc(Cl)cc1	91% (active)	-1%	2%	93% (active)	inactive	inactive	inactive	inactive
O=C(NC1CCC(CCN2Cc3ccc(Br)cc3C2)CC1)c1cccc(-c2cccnc2)c1 (stereo not drawn)	73% (active)	14%	5%	99% (active)	inactive	inactive	inactive	inactive
CCN(CC)CCN(Cc1ccc(-c2ccc(C(F)(F)F)cc2)cc1)C(=O)Cn1c(CCc2ccc(F)c(F)c2)cc(=O)c2ccccc21	26%	23%	-1%	95% (active)	inactive	inactive	inactive	inactive
CC(C)(C)c1ccc(NC(=O)c2cccc(CN3CCCN(Cc4cccc(Cl)c4)CC3)c2)cc1	30%	61% (active)	3%	85% (active)	inactive	inactive	inactive	inactive
O=C(Nc1ccc(Cl)cc1)Nc1cccc(-c2cccc(-c3nc4ccccc4[nH]3)c2)c1	56% (active)	70% (active)	0%	100% (active)	inactive	inactive	inactive	inactive
COc1cccc(C(=O)NCc2cccs2)c1Oc1ccccc1	4%	-6%	-4%	98% (active)	inactive	inactive	inactive	inactive
CN(C)Cc1ccc(-c2ccc(NC(=O)c3ccc4c(=O)n(Cc5ccoc5)cnc4c3)cc2)cc1	16%	32%	3%	80% (active)	inactive	inactive	inactive	inactive
CC1(C)N=C(N)N=C(N)N1c1cccc(I)c1	85% (active)	68% (active)	-2%	95% (active)	inactive	inactive	inactive	inactive
COc1ccc(NC(=O)/C=C/c2cc(Br)ccc2F)cc1OCCN(C(C)C)C(C)C	14%	22%	-3%	100% (active)	inactive	inactive	inactive	inactive
Cc1nc2ccc3ccc(CNc4ccc(C(=O)CC(CCC(=O)O)C(=O)O)cc4)cc3c2c(=O)[nH]1 (stereo not drawn)	96% (active)	51% (active)	-1%	95% (active)	inactive	inactive	inactive	inactive
Cc1[nH]c(C)c(-c2ccc(C(=O)c3ccc(Cl)cc3)cc2)c(=O)c1Br	95% (active)	10%	4%	97% (active)	inactive	inactive	inactive	inactive
CN(CCCN)CCCNc1ccnc2cc(Cl)ccc12	-2%	1%	-10%	101% (active)	inactive	inactive	inactive	inactive
COc1cc(NC(=O)c2cccs2)c(OC)cc1NC(=O)Nc1cccc(Cl)c1	10%	5%	-3%	83% (active)	inactive	inactive	inactive	inactive
c1cc(CNCC2CCCO2)cc(-c2ccc(-c3nc4ccccc4[nH]3)s2)c1 (stereo not drawn)	30%	8%	-2%	95% (active)	inactive	inactive	inactive	inactive
CC(C)(NCc1ccc(OC(F)(F)F)cc1)c1nc(-c2ccc(Cl)c(O)c2)c(-c2ccncc2)[nH]1	32%	65% (active)	-8%	94% (active)	inactive	inactive	inactive	inactive
